Measurements as given in PubChem BioAssay (Tox21).
Records with an inconclusive call do not appear. A call without a number means that no potency is given here. A number with no mark means an inactive call. Active and inactive are the calls of the source. Calls follow the shape of the dose curve; as a rule, active = well fitted cell-killing curve with a large enough effect in the repeat runs; inconclusive = weak or mixed curves, or effect the other way; inactive = flat fitted curve, though single readings scatter.

experiment: cAMP Responsive Elements (CRE) small molecule agonists, cell-based qHTS assay: qHTS cell viability counter screen (AID 2060914); details: CRE-bla HEK293T viability, CellTiter-Glo luminescence, 5 h; series mostly up to 92.4 µM; also: nearly all actives have a fitted effect of over 50% in size
Outline: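 In the same wells as the reporter read, viability of CRE-bla HEK 293T cells was quantified by CellTiter-Glo luminescence after a 3 h compound exposure.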

Row | Structure (SMILES) | Potency | activity change, negative = cytotoxicity
1 | Cc1ccc(S(=O)(=O)O)cc1C | inactive | –
2 | CCCC(CC)CCCCCCCN (stereo not given) | inactive | –
3 | C#C[C@]1(O)CC[C@H]2[C@@H]3CCC4=CC(=O)CC[C@@H]4[C@H]3CC[C@@]21CC | inactive | –
4 | CC(C)=CCC[C@@](C)(O)[C@H]1CC=C(C)CC1 | inactive | –
5 | CC(NCCC(c1ccccc1)c1ccccc1)c1ccccc1 (stereo not given) | inactive | –
6 | CC(=O)Nc1ccc(S(=O)(=O)Nc2ccc([N+](=O)[O-])cc2)cc1 | inactive | –
7 | C=CC(=O)OCCCCCCOC(=O)C=C | inactive | –
8 | C=CC(=O)OCC(O)COc1ccccc1 (stereo not given) | inactive | –
9 | OCCCCCCCCCCCCBr | inactive | –
10 | O=C(CCCCCCCCc1cccnc1)N1CCC(C=C(c2ccccc2)c2ccccc2)CC1 | inactive | –
11 | CO[C@@H]1[C@@H](OC(N)=O)[C@@H](O)[C@H](Oc2ccc3c(O)c(NC(=O)c4ccc(O)c(CC=C(C)C)c4)c(=O)oc3c2C)OC1(C)C | inactive | –
12 | CCCCCCOCCO | inactive | –
13 | C=CCCCCCCC=C | inactive | –
14 | NNC(=O)CP(=O)(c1ccccc1)c1ccccc1 | inactive | –
15 | O=C(OCCN1CCOCC1)c1cccnc1Nc1cccc(C(F)(F)F)c1 | inactive | –
16 | CC1(C)S[C@@H]2[C@H](N=CN3CCCCCC3)C(=O)N2[C@H]1C(=O)O | inactive | –
17 | CCC(=O)OC/C=C(\C)CCC=C(C)C | inactive | –
18 | O=C(O)Cn1c(=O)n(Cc2ccc(Br)cc2F)c(=O)c2ccc(Cl)cc21 | inactive | –
19 | CN(C)CCCNCCC#N | inactive | –
20 | OCc1c2ccccc2cc2ccccc12 | inactive | –

Row | Structure (SMILES) | Potency | activity change, negative = cytotoxicity
21 | O=C(NC(Cc1cc(=O)[nH]c2ccccc12)C(=O)O)c1ccc(Cl)cc1 (stereo not given) | inactive | –
22 | CC(C)(C)c1cc(CCC(=O)NCCCCCCNC(=O)CCc2cc(C(C)(C)C)c(O)c(C(C)(C)C)c2)cc(C(C)(C)C)c1O | inactive | –
23 | O=c1cc[nH]cc1 | inactive | –
24 | CC(C)(C)NCC(O)c1cc(O)cc(O)c1 (stereo not given) | inactive | –
25 | O=C(Cl)c1cccc([N+](=O)[O-])c1 | inactive | –
26 | Nc1cc(S(=O)(=O)O)ccc1S(=O)(=O)O | inactive | –
27 | O=c1[nH]c(=O)n([C@H]2CCCO2)cc1F | inactive | –
28 | O=C(Oc1ccccc1)c1ccccc1 | inactive | –
29 | CN1C[C@@H]2C[C@H]1CN2c1cc2c(cc1F)c(=O)c(C(=O)O)cn2C1CC1 | – | 19.9% [at 18.9 µM]
30 | O=C(O)Cc1c(Cl)ccc(Cl)c1Cl | inactive | –
31 | CCCCC/C=C/CC1CC(=O)OC1=O (stereo not given) | inactive | –
32 | O=[N+]([O-])c1ccc(O/N=C/c2cc(Br)c(O)c(Br)c2)c([N+](=O)[O-])c1 | inactive | –
33 | C=C(C)C(=O)OCCC(F)(F)C(F)(F)C(F)(F)C(F)(F)C(F)(F)C(F)(F)F | inactive | –
34 | O=NN(CCCl)C(=O)NCCCl | inactive | –
35 | CCCCCCCCCCCC(=O)Cl | inactive | –
36 | CCC(=O)O | inactive | –
37 | Cc1c(F)cc2c(=O)c(C(=O)O)cn3c2c1CCC3C (stereo not given) | inactive | –
38 | O=[N+]([O-])c1cc(C2CCCCC2)c(O)c([N+](=O)[O-])c1 | inactive | –
39 | Cc1cc(-c2ccc(N=Nc3cc(S(=O)(=O)O)c4ccccc4c3N)c(C)c2)ccc1N=Nc1cc(S(=O)(=O)O)c2ccccc2c1N | inactive | –
40 | CCOC(=O)CC(=O)c1cc(F)c(Cl)nc1Cl | inactive | –
